# Measurements as given in publication PMC7819943, “Rice protein-binding microarrays: a tool to detect cis-acting elements near promoter regions in rice”.
# In all, about 68,000 sequences were measured (“fluorescence intensity (a.u.)”: median about 9,100, highest 2% from about 16,000 on). What follows is part of a selection rich in the highest values, with near analogues and random picks from the rest.
# Biological target: OsWRKY34 (Oryza sativa, UniProt Q0JBA9 1-250)
# Assay: protein-binding microarray (RPBM); PBS, 2% BSA, 51.3 ng/ul salmon testes DNA, 50 uM zinc acetate, 200 nM TF, 25 C, 1 h; high values mean tight binding
# Conditions: protein: recombinant; tags: N-terminal polyhistidine and DsRed monomer fusion (pET32a); label: CyDye5-dUTP incorporated in the synthesized complementary strand; 3' TTTTT single-stranded linker to array surface; dsDNA, one strand shown
# How it was run: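 Transcription factors were made in E. coli BL21-CodonPlus as N-terminal fusions to a polyhistidine tag and DsRed, then purified on Ni–NTA. After primer extension with Cy5-dUTP and blocking with 2% BSA, a custom Agilent array was exposed for 1 h at 25 °C to 200 nM protein in PBS, 2% BSA, salmon testes DNA and 50 µM zinc acetate. Washed arrays were scanned on an Axon 4000B, and the binding signal is per-feature fluorescence intensity in arbitrary units.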
# Sequence of OsWRKY34 (Q0JBA9 entry or part of it): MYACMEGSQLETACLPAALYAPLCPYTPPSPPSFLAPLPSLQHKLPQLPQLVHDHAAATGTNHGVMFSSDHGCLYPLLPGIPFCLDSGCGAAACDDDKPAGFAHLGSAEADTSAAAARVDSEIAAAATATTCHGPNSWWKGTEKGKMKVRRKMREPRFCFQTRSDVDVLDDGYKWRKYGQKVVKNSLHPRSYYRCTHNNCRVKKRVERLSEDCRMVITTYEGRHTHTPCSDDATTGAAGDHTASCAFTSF
row,Sequence,binding signal
1,AGAAAGCCCATTTTGCCCTTTGTGCTTCAGAACATCGAGCCGGAGTCACCTAGTGCAG,8020 fluorescence intensity (a.u.)
2,GGGTGGGGAAGAAGAGGGGAAGCGGGGAGGAGGAGAGGGACGGAGTCACCTAGTGCAG,9680 fluorescence intensity (a.u.)
3,AAGGGTGGGCGTGATGGAGTTTGGATGGGCCCTGCGACGGCGGAGTCACCTAGTGCAG,9160 fluorescence intensity (a.u.)
4,CCTCCGCTCCTAAATATTTGACACCGCTGACTTTTTAAAACGGAGTCACCTAGTGCAG,11100 fluorescence intensity (a.u.)
5,TCCTTGTGCCCACTTCTAGCTAGCTTCCAAGTTCCAACCACGGAGTCACCTAGTGCAG,13700 fluorescence intensity (a.u.)
6,TGATCTTTTGTTTCCTGCTTGGTATAGTATAAGCTCTCATCGGAGTCACCTAGTGCAG,8800 fluorescence intensity (a.u.)
7,TCCATTGACACCGGCACACGCACACGCACACCCGCACCGCCGGAGTCACCTAGTGCAG,8960 fluorescence intensity (a.u.)
8,CCCGTGCTCTTTGTAGATTTACTACCTTTGGACTTGACCTCGGAGTCACCTAGTGCAG,11200 fluorescence intensity (a.u.)
9,CACCCAAACCAAATCAAATCCGTCCATCCATTCGCCTCTACGGAGTCACCTAGTGCAG,8960 fluorescence intensity (a.u.)
10,GTAGATGTAGTAGCTAGCTTTTGTTAATTTCAACGTTCCACGGAGTCACCTAGTGCAG,8380 fluorescence intensity (a.u.)
11,TTTTCAACCTTATATTGTCATTGTCCGTCAACTTGGCTTGCGGAGTCACCTAGTGCAG,8970 fluorescence intensity (a.u.)
12,GCCTCTCGTGGGCCGTCGCCGCCCACCCGCCCGGACACGTCGGAGTCACCTAGTGCAG,8380 fluorescence intensity (a.u.)
13,ATCAATTTATCACCCGCTGACTCATCTTTATTGTATCTGCCGGAGTCACCTAGTGCAG,8420 fluorescence intensity (a.u.)
14,CTCCAGCCGATATACATGCAGCCGCTGTCATCTTTTGTTCCGGAGTCACCTAGTGCAG,9100 fluorescence intensity (a.u.)
15,TCCTGTCGTATGTCTTCACCACCACACAAACAATGCTTCTCGGAGTCACCTAGTGCAG,9550 fluorescence intensity (a.u.)
16,AACCCACCTGCACGCACCGTCCTTACCTCTGTTCGATTGACGGAGTCACCTAGTGCAG,16800 fluorescence intensity (a.u.)
17,TCTGTCCCTCAATCCCGCGACGCCGCCGCCGTTCTGCTCCCGGAGTCACCTAGTGCAG,10000 fluorescence intensity (a.u.)
18,TAGTCTTTTCCATGTCATGTGATCATGTGTGGAGTTGATTCGGAGTCACCTAGTGCAG,8550 fluorescence intensity (a.u.)
19,TTGTTTGCACCGGTTTTGACAGTTCAGGGATCGGTTGTATCGGAGTCACCTAGTGCAG,8200 fluorescence intensity (a.u.)

row,Sequence,binding signal
1,AGTTTTGCACTGTTTATGTCTCACGTTTGACCGTTCGTTTCGGAGTCACCTAGTGCAG,11400 fluorescence intensity (a.u.)
2,ATATATATGGATTAGGTTTGGATTGGGGATCATTTGTATGCGGAGTCACCTAGTGCAG,8360 fluorescence intensity (a.u.)
3,GGGGTGGAATTGTGTTGGGTTTCTTTGGTTGAGGAGAGAGCGGAGTCACCTAGTGCAG,16000 fluorescence intensity (a.u.)
4,TTTGTGGGGCTCTCTCTTTGATGCTTTCTTCTCTTTAGCTCGGAGTCACCTAGTGCAG,10000 fluorescence intensity (a.u.)
5,CATCTGTCTCTGGATCTCTGCATATCTCCTCTTCTGTGATCGGAGTCACCTAGTGCAG,17200 fluorescence intensity (a.u.)
6,ATGTCGGCGGCGGGCGGCGGCGGCGGCGTGGGGAAGGTGGCGGAGTCACCTAGTGCAG,9040 fluorescence intensity (a.u.)
7,GAGGTCTACTGTTATTGGGGATTCTTTTTGGGTGGGGTGGCGGAGTCACCTAGTGCAG,31300 fluorescence intensity (a.u.)
8,GACCGACTACTCCTACAAACATTACTCAAGTCATTGCAAACGGAGTCACCTAGTGCAG,8200 fluorescence intensity (a.u.)
9,ATACAATCTACTTGAATCGTTTTTTCTTTACTTTTCAGTTCGGAGTCACCTAGTGCAG,9840 fluorescence intensity (a.u.)
10,CCGACCCGACCCGACCACCCACCGGCGAGGCCCACTCCGTCGGAGTCACCTAGTGCAG,8620 fluorescence intensity (a.u.)
11,TTTTGCCATCTGGTAATCCCTCTACCACCAACAGCTACAACGGAGTCACCTAGTGCAG,9220 fluorescence intensity (a.u.)
12,GTACGTACAACATTGTGTATCTGTTTTGTAAGTTATTAACCGGAGTCACCTAGTGCAG,9710 fluorescence intensity (a.u.)
13,TTGGGTTGGGTTGGTGAGGTGGGGAGATGGTTTGGTGAGGCGGAGTCACCTAGTGCAG,17300 fluorescence intensity (a.u.)
14,ACAAATCCTGGTCATTTCTTGACCGTATGAATTCTAGAAACGGAGTCACCTAGTGCAG,9650 fluorescence intensity (a.u.)
15,TGTTGTTATGTTTTTGTCATGATCTCACAAGCAATGTACACGGAGTCACCTAGTGCAG,11000 fluorescence intensity (a.u.)
16,TAGCTCCATTGTTCGATCTCATCTCCCTTAGCTAGCTACTCGGAGTCACCTAGTGCAG,8130 fluorescence intensity (a.u.)
17,TATTTTAATGTATGATGCCGTTGACTTTTTAACCAACGTTCGGAGTCACCTAGTGCAG,27000 fluorescence intensity (a.u.)
18,ACTCTCTCTCTCTCTCTGCTTCTTCTTGTGTTGTGCTTGTCGGAGTCACCTAGTGCAG,9800 fluorescence intensity (a.u.)
19,GTTCAGTCACTCGCACGCTCGCTCGATCACCCGGCCGCCGCGGAGTCACCTAGTGCAG,10200 fluorescence intensity (a.u.)

row,Sequence,binding signal
1,CCTTGACAGATTAATCCTACGTTTTGACCCCATATGTTTTCGGAGTCACCTAGTGCAG,8880 fluorescence intensity (a.u.)
2,ACAGGGCTTGGAATAGGTTGGTGTACAGGGCGGTAGCTTACGGAGTCACCTAGTGCAG,8670 fluorescence intensity (a.u.)
3,GTGTGTGCATGCTGATAGCTTGGTCTCTTGAGGATAATTGCGGAGTCACCTAGTGCAG,9730 fluorescence intensity (a.u.)
4,TTCTATTTTACCTCTCGTCTCTCTCCTCGCGGTCGCTTCTCGGAGTCACCTAGTGCAG,12800 fluorescence intensity (a.u.)
5,CAGCCCACCGCCGCATCCTCGCAACCACTGTCTCGCTCTCCGGAGTCACCTAGTGCAG,17000 fluorescence intensity (a.u.)
6,CTGTATCCCCATTCGCTGTCAAAATTCAATTCACTGTCTTCGGAGTCACCTAGTGCAG,9640 fluorescence intensity (a.u.)
7,AAGGTTGTCTTGTTTGATTAGCTATTTTCTTTGCCTGGTTCGGAGTCACCTAGTGCAG,11400 fluorescence intensity (a.u.)
8,ACCGATGACTTTTGGCAAAACTTACAGTAAAACTGCTTATCGGAGTCACCTAGTGCAG,8850 fluorescence intensity (a.u.)
9,GGAGGAGGCTGGTAGGGGAGGCGGGAGTCCGGCGGCGAGGCGGAGTCACCTAGTGCAG,8640 fluorescence intensity (a.u.)
10,GATTAGAATCCGGGTGGGCTGTTTCCACCACAAGAAACTACGGAGTCACCTAGTGCAG,8990 fluorescence intensity (a.u.)
11,TTACTACTACCACTCGTTTTCTTGGCTTGGTTTGGTTTGGCGGAGTCACCTAGTGCAG,13000 fluorescence intensity (a.u.)
12,GGGGTTCGTTTTGTTTCTTGACACACGCTTGAGTCTTATTCGGAGTCACCTAGTGCAG,16900 fluorescence intensity (a.u.)
13,CCCTCCGCTGAGGTTGCGGTTGATGATCTTTCATCAGTGACGGAGTCACCTAGTGCAG,8590 fluorescence intensity (a.u.)
14,AACGTGGAAGTGGATTGGGTGGTGGGTGGGGATCCACCTACGGAGTCACCTAGTGCAG,22100 fluorescence intensity (a.u.)
15,GTGGACGTTTTTGACTTTGTACTTTCAACGTTTGACCATTCGGAGTCACCTAGTGCAG,13900 fluorescence intensity (a.u.)
16,TCGTTCTTGGCTGGGTTTGGTTTGGTTTGGTTTGGTCTCGCGGAGTCACCTAGTGCAG,45500 fluorescence intensity (a.u.)
17,TATTTTATCTCACTGGCTATTTCCTATGATTATTTATTTCCGGAGTCACCTAGTGCAG,11400 fluorescence intensity (a.u.)
18,TGGAAAGAGGAGGGCGGGGAGAGGACTGGGGAGGGCGGGGCGGAGTCACCTAGTGCAG,17700 fluorescence intensity (a.u.)
